# Compound activity (PubChem BioAssay)
# Rows were chosen to be rich in hits. Some 19% of all compounds tested hit in one or more screens of this group.
# TGFb inhibitor: qHTS for Inhibitors of TGF-b; HepG2 CAGA-GFP TGF-b/SMAD3 reporter, GFP fluorescence, 18 h; TGF-beta stimulated, 500 pg/mL final; Potency, µM (titrated, usually from 46.1 µM), for inactives: top-dose activity, negative = inhibition, most hits filed as inhibitors; 410,000 tested, 1.2% active; note: potency is the fitted concentration of half-maximal effect; % is set by controls: 0 for no effect and ±100 for the full control effect; nearly all actives have a fitted effect of over 65% in size
#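 TGF-beta reporter screen: HEPG2 CAGA-GFP, 1% FBS, 500 pg/mL TGF-beta final, 18 h; per-cell GFP summed per well; curves fitted and categorized by class.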
# TDP1 cell noCPT: qHTS for Inhibitors of human tyrosyl-DNA phosphodiesterase 1 (TDP1): qHTS in cells in absence of CPT | DT40 Tdp1-/- hTDP1 cells, no CPT, ATP luminescence, 48 h | Potency, µM (doses to about 46.2 µM), for the others: at the top dose activity change, negative = growth inhibition, usual class: inhibitors | 420,000 tested, 15% active | AID 686978, 2013; note: potency is the fitted concentration of half-maximal effect; % is set by controls: 0 for no effect and ±100 for the full control effect; nearly all actives have a fitted effect of over 55% in size
#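 Seeded 400 DT40-hTDP1 cells/well (vehicle DMSO, no 20 nM CPT); pinned compounds; ≥48 hr at 37 °C; CellTiter-Glo luminescence as viability measure.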
# IL1B secr inh: qHTS for Inhibitors of Inflammasome Signaling: IL-1-beta AlphaLISA Primary Screen; THP-1 LPS/ATP IL-1B secretion, AlphaLISA, 16 h; stronger effect = lower value; activity change, % at 57.5 µM; 360,000 tested, 4.7% active; AID 743279, 2014; in the data active = activity change below about -50%; inconclusive = mostly about -30% to -49%; note: % is set by controls: 0 for no effect and ±100 for the full control effect
#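 Secreted IL-1B measured by AlphaLISA bead assay after 16 h compound exposure of THP-1 cells; compounds (final up to 57.5 uM) added 1 h before LPS (250 ng/mL) and ATP (1.25 mM) stimulation; lower signal means less secretion.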
# TDP1 inh: qHTS Assay for Inhibitors of Tyrosyl-DNA Phosphodiesterase (TDP1). Tyrosyl-DNA phosphodiesterase 1 (Homo sapiens), Q9NUW8. 350,000 tested, 0.28% active. recombinant TDP1, AlphaScreen DNA substrate cleavage. Potency, µM (highest dose often 130 µM), for inactives: at the highest dose activity change, negative = inhibition, most hits filed as inhibitors. AID 485290, 2010; note: potency is the fitted concentration of half-maximal effect; % is set by controls: 0 for no effect and ±100 for the full control effect; nearly all actives have a fitted effect of over 40% in size
# Target sequence (Q9NUW8 whole entry, looked up): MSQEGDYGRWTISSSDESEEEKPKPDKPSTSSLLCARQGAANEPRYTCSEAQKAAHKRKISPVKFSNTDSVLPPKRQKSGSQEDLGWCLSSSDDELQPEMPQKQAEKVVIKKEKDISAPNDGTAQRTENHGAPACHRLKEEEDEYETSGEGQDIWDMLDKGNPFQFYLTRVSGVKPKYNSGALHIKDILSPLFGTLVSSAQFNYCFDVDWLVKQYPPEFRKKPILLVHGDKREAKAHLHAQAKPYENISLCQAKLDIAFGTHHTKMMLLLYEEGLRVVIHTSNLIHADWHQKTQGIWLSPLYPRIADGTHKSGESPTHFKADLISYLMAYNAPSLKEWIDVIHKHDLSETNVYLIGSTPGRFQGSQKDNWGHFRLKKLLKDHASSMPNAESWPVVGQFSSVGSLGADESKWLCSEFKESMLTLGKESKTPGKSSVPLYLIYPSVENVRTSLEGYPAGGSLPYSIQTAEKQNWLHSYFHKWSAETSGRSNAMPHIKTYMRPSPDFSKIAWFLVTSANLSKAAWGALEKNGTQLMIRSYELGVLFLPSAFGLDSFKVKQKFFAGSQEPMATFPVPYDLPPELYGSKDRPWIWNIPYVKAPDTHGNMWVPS
#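 E. coli-derived human Tdp1, 1 nM final. Cpd preinc 15 min RT; substrate 15 nM final, 5 min RT; AS bead mix 10 ug/ml final, 10 min RT. Signal loss = tyrosine-FITC cleavage. No-enzyme wells = max signal.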
# DT40 TDP1 CPT: qHTS for Inhibitors of human tyrosyl-DNA phosphodiesterase 1 (TDP1): qHTS in cells in presence of CPT; chicken DT40 Tdp1-/-;hTDP1 cells + 20 nM CPT, ATP luminescence, 48 h; Potency, µM (doses to about 46.2 µM), for the others: at the top dose activity change, negative = growth inhibition, usual class: inhibitors; AID 686979, 2013; 420,000 tested, 12% active; note: potency is the fitted concentration of half-maximal effect; % is set by controls: 0 for no effect and ±100 for the full control effect; nearly all actives have a fitted effect of over 55% in size
#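 Chicken DT40 Tdp1-/- cells complemented with human TDP1, 400 cells/well, exposed to compounds plus 20 nM camptothecin for at least 48 h at 37 C; viability read as ATP content by CellTiter-Glo luminescence.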
# HepG2 viability: qHTS for Inhibitors of TGF-b: Cytotox Counterscreen | AID 588856, 2011 | HepG2 CAGA-GFP viability, ATP luminescence, 18 h | Potency, µM (top dose mostly 46.1 µM), inactives show top-dose activity change, negative = cytotoxicity, usual class: cytotoxic | 410,000 tested, 0.76% active; note: potency is the fitted concentration of half-maximal effect
#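 CellTiter-Glo luminescence gave cytotoxicity after 18 hours at 37 degrees C. The cells were HepG2 CAGA-GFP in 1% FBS DMEM, stimulated with 500 pg/mL TGF-beta after compound addition. %Activity was normalised to no-cell wells (complete cell-killing) and DMSO (no toxicity), and curves were fitted and classified.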
# * hit, by the source's call; ? = inconclusive; . = not tested or not shown; ! = repeats disagree; [ ] = remark or other dose. Unless noted, calls come from the whole dose curve; as a rule, active = well fitted curve in the direction sought with a large enough effect; inconclusive = small, poorly fitted or top-dose-only effect, or another doubt; inactive = no such curve, though single readings can be large; an effect the other way counts as inactive or inconclusive.
SMILES,TGFb inhibitor,TDP1 cell noCPT,IL1B secr inh,TDP1 inh,DT40 TDP1 CPT,HepG2 viability
COC(=O)C1=C(c2ccc(-c3ccccc3)c(F)c2)C[C@@H]2CC[C@H]1N2C(=O)NCCc1ccccc1,?,16µM*,-10,3%,?,-22%
O=C(NCc1ccc(Cl)cc1)C1CCN(C(=O)c2cnn(-c3ccccc3)c2-n2cccc2)CC1,?,10µM*,.,0%,15µM*,-28%
O=C1C=CC(=O)c2c(O)cccc21,.,?,.,-6%,?,.
C#CC1(O)C=CC2C3CCC4=CC(=O)CCC4C3CCC21CC (stereo not drawn),-13%,?,-8,2%,?,-28%
O=C1NC(=O)N(CCC2=CCCCC2)C(=O)/C1=C\c1cccs1,1%,?,-14,0%,?,8%
CCOc1cc2c(cc1OCC)-n1cccc1C(c1ccc(OC)c(O)c1)NC2 (stereo not drawn),0%,18µM*,?,.,?,-38%
O=C(NC(=O)c1c(F)cccc1F)Nc1ccc(Cl)c(Oc2ncc(C(F)(F)F)cc2Cl)c1,.,-20%,.,4%,10%,.
CCCCCN1C(=O)c2ccccc2[C@@]2(C(=O)OCC)Cc3cc(OC)ccc3[C@@H]12,.,4.6µM*,.,.,7.3µM*,.
COc1cccc(N2C(=O)/C(=C/c3ccc(C)o3)C(=O)NC2=S)c1,-4%,15µM*,5,.,15µM*,-1%
COC(=O)C1=C(c2ccc3ccccc3c2)C[C@@H]2CC[C@H]1N2C(=O)NCc1ccc(C(F)(F)F)cc1,?,?,?,0%,?,-26%
Clc1cccc(CNCCc2ccc3c(c2)OCO3)c1,5%,?,-81*,.,?,-17%
Cc1cccc(-n2nc(C)c(C(=O)N3CCN(c4ccccc4)CC3)c2-n2cccc2)c1,?,21µM*,.,5%,16µM*,-13%
COc1ccc(CNS(=O)(=O)c2cc3c(cc2C)N(C)CCO3)cc1,-2%,15µM*,2,-1%,?,-2%
Cc1sc2ncnc(N3CCC(C(=O)Nc4ccc(C#N)c(Cl)c4)CC3)c2c1C,?,?,12,2%,18µM*,-42%
C[C@@]12CC[C@H]3[C@@H](CC[C@@H]4C[C@H]5S[C@H]5C[C@]43C)[C@H]1CC[C@H]2O,.,.,.,4%[21 µM],.,.
CCN[C@]1(c2cccs2)CCCCC1=O,.,.,.,14%[21 µM],.,.
COc1ccc(Br)cc1C1SCC(=O)Nc2c1c(C)nn2-c1ccccc1C (stereo not drawn),-20%,18µM*,.,9%,?,-22%
Fc1ccc(CNCCc2ccccc2F)cc1,0%,-14%,-27,-1%,-7%,-3%
Cc1ccccc1C1=NCC(=O)N(CC(=O)NCc2ccco2)c2sc3c(c21)CCCC3,-17%,22µM*,-71*,-4%,16µM*,-44%
COc1ccc(N(CC(=O)Nc2cccc(SC)c2)S(C)(=O)=O)cc1Cl,-10%,?,0,-8%,-23%,8%
CCCOP(=O)(OCCC)C1(Nc2ccc(C)cc2)CCCCC1,7%,?,-10,-2%,-24%,-39%
COc1ccc(NC(=O)c2sc3nc4c(cc3c2N)N2CCC4CC2)cc1OC,?,26µM*,.,9%,?,-50%
CC(=O)OC1CC(OC2C(O)CC(OC3C(O)CC(OC4CCC5(C)C(CCC6C5CCC5(C)C(C7=CC(=O)OC7)CCC65O)C4)OC3C)OC2C)OC(C)C1OC1OC(CO)C(O)C(O)C1O (stereo not drawn),?,0.41µM*,-71*,.,0.58µM*,-41%
Cc1cc(O)c(CN2CC=C(c3ccccc3)CC2)cc1C(C)C,-1%,?,5,.,?,-6%
CNC(=O)[C@@H]1C[C@H]1[C@@H](NP(=O)(c1ccccc1)c1ccccc1)c1ccccc1,.,.,.,7%,.,.
SMILES,TGFb inhibitor,TDP1 cell noCPT,IL1B secr inh,TDP1 inh,DT40 TDP1 CPT,HepG2 viability
NCC(=O)c1ccccc1,-4%,0%,6,-1%[56.1 µM],?,4%
CCC(=O)OC1CCC2C3CCC4=CC(=O)CC[C@@]4(C)C3CC[C@]12C (stereo partly drawn),.,?,.,6%[56.1 µM],?,.
CN(C)C(=O)Oc1cc(OC(=O)N(C)C)cc([C@@H](O)CNC(C)(C)C)c1,.,.,.,14%[21 µM],.,.
CCn1cc(C=C2C(=O)NC(=O)NC2=O)c2ccccc21,5%,-28%,?,.,-2%,-15%
O=C(NCc1ccccc1)C(=O)NCC1OCCN1S(=O)(=O)c1ccc([N+](=O)[O-])cc1 (stereo not drawn),-18%,?,24,5%,?,-11%
CCCN(CCC)[C@@H]1CCc2c(F)ccc(O)c2C1,.,.,.,4%[56.1 µM],.,.
CCCCCCC(=O)N/N=C/c1c(O)n(C(C)CC)c(=S)[nH]c1=O (stereo not drawn),?,9.2µM*,220,10%,13µM*,-21%
COc1ccccc1CNC(=O)CCS(=O)(=O)c1ccc2c(c1)oc(=O)n2C,-7%,-15%,.,4%,-18%,-35%
Cc1ccc(S(=O)(=O)N2Cc3cc(-c4ccccc4)ccc3-n3nncc3C2)cc1,?,?,0,.,?,-8%
Brc1cccc(-c2ccccc2)c1,.,.,.,1%,.,.
CCc1c(C(=O)OC)ncc2[nH]c3cc(OC)c(OC)cc3c12,.,6.5µM*,.,13%[56.1 µM],8.2µM*,.
O=C(CN1C(=O)CN=C(c2ccccc2)c2ccccc21)Nc1cccc(C(F)(F)F)c1,?,?,.,2%,?,-82%
COc1cc2c(cc1OC)[C@@H]1C(=O)c3ccc4c(c3O[C@@H]1CO2)C[C@H](C(C)C)O4,?,0.16µM*,?,3%,0.26µM*,-32%
CN[C@@H]1C[C@@]2(C)O[C@@H]([C@@H]1OC)n1c3ccccc3c3c4c(c5c6ccccc6n2c5c31)C(=O)NC4,.,.,.,12%,.,.
O=C1NC(=S)N(c2ccccc2)C(=O)/C1=C/c1ccco1,2%,?,1,.,?,0%
Cc1ccc(-n2c(=O)[nH]c3ccc(Br)cc3c2=O)cc1,10%,-21%,.,0%[12.3 µM],-28%,-5%
CCOc1ccc(CN(CCc2ccc3c(c2)OCO3)Cc2cccc(C)c2)cc1,?,13µM*,.,.,16µM*,-41%
CCOC(=O)c1ccc(N2C(=O)c3n[nH]c(-c4cccs4)c3C2c2ccc(C(C)(C)C)cc2)cc1 (stereo not drawn),-12%,6.5µM*,.,-5%,16µM*,-7%
NC1=NC(c2cccnc2)n2c(nc3ccccc32)N1 (stereo not drawn),?,7%,18,.,7%,4%
CC1CCN(C(=O)Cn2c3ccccc3c3nc4n(c(=O)c32)CCCS4)CC1,0%,?,19,4%,23µM*,9%
Cc1ccc(NC(=O)COc2ccc(-c3nn(C)c(=O)c4ccccc34)cc2)c(C)c1,.,13µM*,.,2%,16µM*,-10%
O.O.O.O=C([O-])C(O)C(O)C(=O)[O-].O=C([O-])C(O)C(O)C(=O)[O-].[K+].[K+].[Sb].[Sb] (stereo not drawn),.,-29%,.,.,-9%,.
Cc1cc(C(=O)O)c(C)n1C1CC1,2%,2%,-7,.,5%,-23%
Cc1ccc(NC(=O)COC(=O)/C=C/c2ccco2)cc1S(=O)(=O)N(C)C,?,0%,31,3%,-2%,-7%
C=CCN1CCc2cccc3c2[C@H]1Cc1ccc(O)c(O)c1-3,?,18µM*,2,.,16µM*,-11%
